PubChem BioAssay (NCATS)
Results filed as inconclusive are left out. The source made the active and inactive calls. Calls come from the whole dose curve; as a rule, active = well fitted cell-killing curve with a large enough effect; inconclusive = small, poorly fitted or top-dose-only effect, or effect the other way; inactive = no such curve, though single readings can be large or run the other way.
Note: nearly all actives have a fitted effect of over 30% in size.
Potency is the fitted concentration of half-maximal effect.

Test: Quantitative High-Throughput drug screen in 47 multiple myeloma cell lines against the NCATS MIPE library collection: EJM_DSMZ cell viability assay (AID 1918926)
Settings: EJM myeloma cell viability, CellTiter-Glo ATP, 48 h; series mostly up to 45.8 µM
Procedure, shortened: (§1)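 Relative luminescence from CellTiter-Glo served as the viability signal, referenced to DMSO-treated (100%) and cell-free medium (0%) controls. Treatment lasted 48 hours at 37C with 500 cells per well.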
In the case of `O=C(O)c1ccc(O)c2ncc(N3CCOCC3)cc12`, the Potency is reported as “inactive”.
For `C[C@@H]1CC=CC=CC=CC=C[C@@H](O[C@@H]2O[C@H](C)[C@@H](O)[C@H](N)[C@H]2O)C[C@@H]2O[C@](O)(C[C@@H](O)C[C@@H]3O[C@@H]3C=CC(=O)O1)C[C@H](O)[C@@H]2C(=O)O`, the Potency was “inactive”.
With `COc1ccc(-c2oc3c(CC=C(C)C)c(O)cc(O)c3c(=O)c2O)cc1` the Potency was 18.7 µM (active).
In the case of `CC(C)C[C@H](NC(=O)c1cc2ccccc2s1)C(=O)N1CCN(C(=O)[C@H](CO)NS(=O)(=O)c2ccc(Cl)cc2Cl)CC1`, the Potency is reported as 18.7 µM (active).
In the case of `CO[C@H]1/C=C\O[C@@]2(C)Oc3c(C)c(O)c4c(O)c(c(C=NN5CCN(C6CCCC6)CC5)c(O)c4c3C2=O)NC(=O)C(C)=CC=C[C@H](C)[C@H](O)[C@@H](C)[C@@H](O)[C@@H](C)[C@H](OC(C)=O)[C@H]1C`, the Potency is reported as 0.833 µM (active).

Test: Quantitative High-Throughput drug screen in 47 multiple myeloma cell lines against the NCATS MIPE library collection: AMO1_DSMZ cell viability assay (AID 1918927)
Settings: AMO1 myeloma cells viability, CellTiter-Glo ATP luminescence, 48 h; series mostly up to 45.8 µM
Procedure, shortened: as §1
In the case of `CCCCCCCCCCCCCCCC(=O)O[C@H]1[C@@H](O)[C@@H](O)[C@@H]([C@H](NC(=O)[C@@H]2C[C@@H](CCC)CN2C)[C@H](C)Cl)O[C@@H]1SC`, the Potency is reported as “inactive”.
In the case of `C[C@@H](O[C@H]1OCCN(Cc2n[nH]c(=O)[nH]2)[C@@H]1c1ccc(F)cc1)c1cc(C(F)(F)F)cc(C(F)(F)F)c1`, the Potency is reported as 5.9 µM (active).
For `NC[C@H]1O[C@H](O[C@@H]2[C@@H](O)[C@@H](O[C@H]3O[C@H](CO)[C@@H](O)[C@H](N)[C@@H]3O)[C@H](N)C[C@@H]2N)[C@H](O)[C@@H](O)[C@H]1O`, the Potency was “inactive”.
For `CC[C@]1(O)C[C@H]2CN(CCC3=c4ccccc4=N[C]3[C@@](C(=O)OC)(c3cc4c(cc3OC)N(C)[C@H]3[C@@](O)(C(N)=O)[C@H](O)[C@]5(CC)C=CCN6CC[C@]43[C@@H]65)C2)C1`, the Potency was 0.833 µM (active).
With `CN1CC(=O)NC1=NC(=O)Nc1cccc(Cl)c1` the Potency was “inactive”.
In the case of `O=C(O)Cc1cccc(OCCCN(Cc2cccc(C(F)(F)F)c2Cl)CC(c2ccccc2)c2ccccc2)c1`, the Potency is reported as “inactive”.
In the case of `NCc1c[nH]c(=S)n1[C@H]1CCc2c(F)cc(F)cc2C1`, the Potency is reported as 20.9 µM (active).
For `CCNC(=O)Nc1ccc(Oc2ncnc(N)c2C=NOC)cc1Cl`, the Potency was 2.96 µM (active).
With `COc1cc2nccc(Oc3ccc(NC(=O)Nc4ccc(F)cc4F)c(F)c3)c2cc1OC` the Potency was “inactive”.
In the case of `CO[C@H]1C=CO[C@@]2(C)Oc3c(C)c(O)c4c(O)c(c(C=NN5CCN(C)CC5)c(O)c4c3C2=O)NC(=O)C(C)=CC=C[C@H](C)[C@H](O)[C@@H](C)[C@@H](O)[C@@H](C)[C@H](OC(C)=O)[C@H]1C`, the Potency is reported as 5.98 µM (active).
With `CC(C)c1c(C(=O)Nc2ccccc2)c(-c2ccccc2)c(-c2ccc(F)cc2)n1CC[C@H](O)C[C@@H](O)CC(=O)O` the Potency was “inactive”.
With `Cc1ccc(C2=Nc3ccc(Cl)cc3OC2)cc1` the Potency was 1.18 µM (active).
In the case of `C[C@@H]1[C@H](C)CC[C@]2(C(=O)O)CC[C@]3(C)C(=CC[C@@H]4[C@@]5(C)CC[C@H](O)C(C)(C)[C@H]5CC[C@]43C)[C@@H]12`, the Potency is reported as “inactive”.
For `OC(c1cc(C(F)(F)F)nc2c(C(F)(F)F)cccc12)C1CCCCN1` (stereo not drawn), the Potency was 18.7 µM (active).
With `O=C(O)c1ccc(O)c2ncc(N3CCOCC3)cc12` the Potency was 20.9 µM (active).
In the case of `O=c1cc(-c2ccc(O)c(O)c2)oc2cc(O)cc(O)c12`, the Potency is reported as “inactive”.
With `FC(F)(F)c1ccc(C=Cc2nc(COc3ccc(CCCCn4ccnn4)cc3)co2)cc1` the Potency was 0.0105 µM (active).
In the case of `C[C@@H]1CC=CC=CC=CC=C[C@@H](O[C@@H]2O[C@H](C)[C@@H](O)[C@H](N)[C@H]2O)C[C@@H]2O[C@](O)(C[C@@H](O)C[C@@H]3O[C@@H]3C=CC(=O)O1)C[C@H](O)[C@@H]2C(=O)O`, the Potency is reported as “inactive”.
